Laboratory results: the supplement of paper PMC12067093, “Discovery and optimisation of a covalent ligand for TRIM25 and its application to targeted protein ubiquitination” (Chemical Science, 2025)
The full data set covers some 21,000 targets. This sample favours those with the largest changes.

Compound: Cc1cc(ccc1-c1ccccc1)C(=O)N1CCCN(CC1)C(=O)CCl [compound 10]
Assay: probe-labelled cysteine peptide fold change vs DMSO (competition) (log2 fold change); higher = less target engagement (more negative = stronger competition)
Conditions: THP-1, incubation time: 4 h
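Further: competitive profiling in live THP-1 cells: cysteine peptides tagged with an iodoacetamide desthiobiotin (IA-DTB) probe, intensity after compound treatment relative to DMSO-treated cells.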

Chain of UniProt Q13263 (Q13263 whole entry, looked up): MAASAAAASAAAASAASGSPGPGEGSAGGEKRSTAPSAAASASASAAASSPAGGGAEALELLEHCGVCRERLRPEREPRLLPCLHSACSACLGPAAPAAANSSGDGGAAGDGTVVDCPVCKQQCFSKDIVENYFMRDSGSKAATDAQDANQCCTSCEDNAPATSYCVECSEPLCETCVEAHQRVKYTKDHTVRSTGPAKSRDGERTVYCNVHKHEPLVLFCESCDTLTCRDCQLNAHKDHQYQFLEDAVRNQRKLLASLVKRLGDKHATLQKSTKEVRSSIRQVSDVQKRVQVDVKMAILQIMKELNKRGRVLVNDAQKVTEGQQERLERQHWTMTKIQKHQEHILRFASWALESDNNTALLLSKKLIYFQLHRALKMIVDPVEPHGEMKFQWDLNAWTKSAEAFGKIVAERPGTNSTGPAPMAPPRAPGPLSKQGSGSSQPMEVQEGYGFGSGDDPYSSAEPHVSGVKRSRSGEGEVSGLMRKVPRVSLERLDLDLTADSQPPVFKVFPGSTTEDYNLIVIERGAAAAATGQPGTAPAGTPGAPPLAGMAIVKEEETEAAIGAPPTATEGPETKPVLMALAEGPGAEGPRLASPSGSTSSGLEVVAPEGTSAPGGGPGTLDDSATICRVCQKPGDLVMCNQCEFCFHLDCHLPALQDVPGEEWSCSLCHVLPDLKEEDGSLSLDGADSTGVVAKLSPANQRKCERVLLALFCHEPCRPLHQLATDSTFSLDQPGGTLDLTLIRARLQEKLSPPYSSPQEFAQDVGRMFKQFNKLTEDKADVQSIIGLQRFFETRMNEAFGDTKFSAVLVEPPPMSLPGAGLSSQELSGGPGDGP
Chain of UniProt P54578 (P54578 whole entry, looked up): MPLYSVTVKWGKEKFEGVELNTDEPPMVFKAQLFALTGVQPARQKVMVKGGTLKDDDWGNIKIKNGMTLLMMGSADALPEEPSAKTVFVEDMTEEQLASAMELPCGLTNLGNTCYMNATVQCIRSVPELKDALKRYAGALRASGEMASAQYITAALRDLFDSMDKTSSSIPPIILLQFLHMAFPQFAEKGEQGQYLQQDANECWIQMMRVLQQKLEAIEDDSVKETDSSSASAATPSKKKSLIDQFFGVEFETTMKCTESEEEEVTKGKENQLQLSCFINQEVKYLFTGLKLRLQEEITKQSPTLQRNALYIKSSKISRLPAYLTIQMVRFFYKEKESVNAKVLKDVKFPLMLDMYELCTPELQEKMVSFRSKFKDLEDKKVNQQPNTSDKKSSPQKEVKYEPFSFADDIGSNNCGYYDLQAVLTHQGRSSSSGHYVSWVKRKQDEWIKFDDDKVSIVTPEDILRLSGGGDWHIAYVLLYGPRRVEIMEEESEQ
Chain of UniProt Q9C035 (Q9C035 whole entry): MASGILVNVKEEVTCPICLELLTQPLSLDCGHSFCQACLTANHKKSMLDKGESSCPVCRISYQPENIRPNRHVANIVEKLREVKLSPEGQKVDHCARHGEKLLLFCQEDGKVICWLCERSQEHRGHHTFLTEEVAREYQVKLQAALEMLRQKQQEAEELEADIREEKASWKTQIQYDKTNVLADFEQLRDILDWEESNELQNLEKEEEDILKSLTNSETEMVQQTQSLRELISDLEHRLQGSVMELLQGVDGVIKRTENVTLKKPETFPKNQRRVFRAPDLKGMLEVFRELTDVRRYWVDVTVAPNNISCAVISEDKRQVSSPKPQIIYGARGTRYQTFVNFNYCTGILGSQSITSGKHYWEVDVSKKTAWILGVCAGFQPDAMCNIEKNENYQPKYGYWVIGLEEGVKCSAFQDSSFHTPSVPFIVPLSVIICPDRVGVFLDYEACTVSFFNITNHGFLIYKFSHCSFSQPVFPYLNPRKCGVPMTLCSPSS
Chain of UniProt Q9UPN9 (Q9UPN9 whole entry, looked up): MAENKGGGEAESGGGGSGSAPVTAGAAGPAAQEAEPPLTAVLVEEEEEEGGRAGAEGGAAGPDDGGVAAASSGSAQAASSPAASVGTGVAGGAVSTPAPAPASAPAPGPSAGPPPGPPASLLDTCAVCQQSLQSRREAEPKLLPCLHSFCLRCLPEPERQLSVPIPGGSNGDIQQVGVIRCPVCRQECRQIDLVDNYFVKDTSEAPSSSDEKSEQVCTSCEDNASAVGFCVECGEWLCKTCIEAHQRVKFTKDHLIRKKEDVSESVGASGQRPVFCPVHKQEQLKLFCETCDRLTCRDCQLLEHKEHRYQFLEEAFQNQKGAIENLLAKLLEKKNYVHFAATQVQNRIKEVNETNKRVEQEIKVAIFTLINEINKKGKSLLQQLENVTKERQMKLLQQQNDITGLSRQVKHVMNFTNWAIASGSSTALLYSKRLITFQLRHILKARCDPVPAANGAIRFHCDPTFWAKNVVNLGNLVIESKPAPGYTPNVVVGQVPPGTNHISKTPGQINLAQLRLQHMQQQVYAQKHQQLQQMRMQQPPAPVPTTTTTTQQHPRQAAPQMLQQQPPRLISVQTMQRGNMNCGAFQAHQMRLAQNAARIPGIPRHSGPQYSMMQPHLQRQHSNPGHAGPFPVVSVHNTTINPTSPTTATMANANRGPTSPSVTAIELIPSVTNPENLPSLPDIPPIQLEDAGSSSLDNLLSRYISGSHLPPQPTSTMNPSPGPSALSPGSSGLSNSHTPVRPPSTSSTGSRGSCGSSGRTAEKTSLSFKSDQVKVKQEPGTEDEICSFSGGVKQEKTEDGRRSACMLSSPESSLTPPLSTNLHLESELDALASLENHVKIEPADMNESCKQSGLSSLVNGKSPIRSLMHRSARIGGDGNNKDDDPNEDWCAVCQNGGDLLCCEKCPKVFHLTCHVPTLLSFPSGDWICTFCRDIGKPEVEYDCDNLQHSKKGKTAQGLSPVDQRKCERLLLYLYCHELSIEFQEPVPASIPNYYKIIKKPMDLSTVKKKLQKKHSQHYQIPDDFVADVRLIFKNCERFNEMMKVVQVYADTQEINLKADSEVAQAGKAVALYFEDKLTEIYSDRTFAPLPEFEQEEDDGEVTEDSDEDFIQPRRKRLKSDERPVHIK
Chain of UniProt P60604 (P60604 whole entry): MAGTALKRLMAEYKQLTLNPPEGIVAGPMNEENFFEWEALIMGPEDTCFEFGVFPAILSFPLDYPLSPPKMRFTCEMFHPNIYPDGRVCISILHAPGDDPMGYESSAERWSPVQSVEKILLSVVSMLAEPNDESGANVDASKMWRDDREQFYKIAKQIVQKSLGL
Chain of UniProt Q9UKW4 (Q9UKW4 whole entry, looked up): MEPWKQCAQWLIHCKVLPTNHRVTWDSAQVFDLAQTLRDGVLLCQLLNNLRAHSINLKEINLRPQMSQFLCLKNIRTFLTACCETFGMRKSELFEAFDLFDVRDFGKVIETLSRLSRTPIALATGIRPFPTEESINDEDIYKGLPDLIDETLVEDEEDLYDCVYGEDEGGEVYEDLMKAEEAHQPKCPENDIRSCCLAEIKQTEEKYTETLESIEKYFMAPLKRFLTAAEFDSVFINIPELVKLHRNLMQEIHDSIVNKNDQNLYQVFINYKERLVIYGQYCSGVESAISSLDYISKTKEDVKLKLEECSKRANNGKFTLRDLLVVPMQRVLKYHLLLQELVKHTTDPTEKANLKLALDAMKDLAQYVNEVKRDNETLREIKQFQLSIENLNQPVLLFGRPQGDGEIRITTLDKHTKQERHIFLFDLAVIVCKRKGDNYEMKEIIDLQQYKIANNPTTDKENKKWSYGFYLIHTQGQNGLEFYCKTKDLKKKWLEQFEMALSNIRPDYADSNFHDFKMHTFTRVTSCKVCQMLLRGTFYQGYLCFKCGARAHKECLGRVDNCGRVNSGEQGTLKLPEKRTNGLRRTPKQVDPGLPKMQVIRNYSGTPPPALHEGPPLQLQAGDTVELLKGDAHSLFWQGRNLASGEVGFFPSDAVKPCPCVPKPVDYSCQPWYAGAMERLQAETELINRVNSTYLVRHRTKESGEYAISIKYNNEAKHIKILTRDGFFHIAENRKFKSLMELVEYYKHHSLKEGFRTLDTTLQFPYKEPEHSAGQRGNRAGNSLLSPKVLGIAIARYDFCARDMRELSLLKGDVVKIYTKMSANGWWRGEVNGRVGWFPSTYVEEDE
Chain of UniProt Q12931 (Q12931 whole entry, looked up): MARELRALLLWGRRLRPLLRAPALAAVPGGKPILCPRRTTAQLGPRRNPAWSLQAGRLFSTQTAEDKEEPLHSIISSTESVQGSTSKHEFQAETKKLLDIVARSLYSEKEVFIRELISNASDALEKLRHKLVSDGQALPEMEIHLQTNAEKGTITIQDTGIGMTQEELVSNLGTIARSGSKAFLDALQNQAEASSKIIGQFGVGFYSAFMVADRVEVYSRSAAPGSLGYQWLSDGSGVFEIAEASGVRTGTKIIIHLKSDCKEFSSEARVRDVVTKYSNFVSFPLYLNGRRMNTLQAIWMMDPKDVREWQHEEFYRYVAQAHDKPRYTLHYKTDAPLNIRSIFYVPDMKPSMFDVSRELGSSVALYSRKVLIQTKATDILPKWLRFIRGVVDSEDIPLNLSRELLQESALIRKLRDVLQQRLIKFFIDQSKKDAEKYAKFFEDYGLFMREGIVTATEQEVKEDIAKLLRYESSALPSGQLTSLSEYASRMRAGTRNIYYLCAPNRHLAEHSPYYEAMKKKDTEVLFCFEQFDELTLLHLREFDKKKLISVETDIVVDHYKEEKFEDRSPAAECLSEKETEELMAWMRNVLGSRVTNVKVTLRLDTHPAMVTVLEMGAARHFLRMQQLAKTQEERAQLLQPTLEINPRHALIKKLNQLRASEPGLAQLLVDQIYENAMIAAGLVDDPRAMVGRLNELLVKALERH
Chain of UniProt Q9NPD8 (Q9NPD8 whole entry, looked up): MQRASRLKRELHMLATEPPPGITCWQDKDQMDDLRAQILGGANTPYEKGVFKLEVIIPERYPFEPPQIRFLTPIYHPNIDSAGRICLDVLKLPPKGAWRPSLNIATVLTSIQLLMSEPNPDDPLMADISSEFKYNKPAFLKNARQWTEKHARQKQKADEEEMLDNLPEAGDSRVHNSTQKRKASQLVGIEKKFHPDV
Chain of UniProt O75865 (O75865 whole entry): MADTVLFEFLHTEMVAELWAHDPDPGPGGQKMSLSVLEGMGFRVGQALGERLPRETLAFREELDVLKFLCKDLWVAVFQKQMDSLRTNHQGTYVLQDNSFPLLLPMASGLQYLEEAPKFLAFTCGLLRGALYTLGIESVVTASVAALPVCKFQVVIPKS

Target | probe-labelled cysteine peptide fold change (10 µM) | probe-labelled cysteine peptide fold change (50 µM)
UQCRC2_P22695_192_NALANPLYCPDYR (UniProt P22695) | 0.015 | 0.158
VAV3_Q9UKW4_187_CPENDIR (UniProt Q9UKW4) | -0.136 | -0.136
UBR4_Q5T4S7_2222_HTACNEQQR (UniProt Q5T4S7) | -0.245 | -1.12
VCPIP1_Q96JH7_469+472_CLLCGALSELHVPPEWLAPGGK (UniProt Q96JH7) | -0.12 | 0.233
TRIM25_Q14258_506_FTYCSQVLGLHCYK (UniProt Q14258) | -1.09 | -4.87
TRIM25_Q14258_110_ASAPSPNAQVACDHCLK (UniProt Q14258) | -0.0981 | -0.283
UGGT1_Q9NYU2_1475+1479_SLPQEWLWCETWCDDASK (UniProt Q9NYU2) | -0.291 | -0.0794
USP10_Q14694_456_VQRPCTSTPMIDSFVR (UniProt Q14694) | -0.0395 | -0.00663
VPS37A_Q8NEZ2_375_TICHCR (UniProt Q8NEZ2) | 0.41 | 1.08
VPS26B_Q4G0F5_334_TPSQLSDNNCRQ (UniProt Q4G0F5) | -0.205 | -0.321
TRAPPC6A_O75865_124_FLAFTCGLLR (UniProt O75865) | 0.203 | 0.608
TRIM28_Q13263_717_VLLALFCHEPCR (UniProt Q13263) | 0.00318 | 0.0176
TXNRD2_Q9NNW7_523_SGLDPTVTGCUG (UniProt Q9NNW7) | -1.15 | -2.15
USP40_Q9NVE5_1054_RIEICLEPLQK (UniProt Q9NVE5) | 0.0209 | -0.0411
TTC39C_Q8N584_517_AVKDELCR (UniProt Q8N584) | -0.00819 | -0.291
TRAP1_Q12931_527_KDTEVLFCFEQFDELTLLHLR (UniProt Q12931) | 0.143 | 0.314
VIM_P08670_328_RQVQSLTCEVDALK (UniProt P08670) | 0.00911 | -0.139
TRNT1_Q96Q11_373_YQGEHCLLK (UniProt Q96Q11) | -0.39 | -1.54
USP8_P40818_809_NCYQDDINR (UniProt P40818) | -0.199 | -1.27
TRIM33_Q9UPN9_276_KKEDVSESVGASGQRPVFCPVHK (UniProt Q9UPN9) | -0.0301 | -0.148
UBA7_P41226_829_CQNYGIPPVNR (UniProt P41226) | -0.03 | 0.153

Target | probe-labelled cysteine peptide fold change (10 µM) | probe-labelled cysteine peptide fold change (50 µM)
TRIM56_Q9BRZ2_41_TLPCLHTYCQDCLAQLADGGR (UniProt Q9BRZ2) | 0.238 | 0.113
TTC17_Q96AE7_725_CPECENSLK (UniProt Q96AE7) | 0.113 | 0.453
TXN2_Q99757_93_VVNSETPVVVDFHAQWCGPCK (UniProt Q99757) | -1.34 | -1.7
UBE2T_Q9NPD8_24_ELHMLATEPPPGITCWQDK (UniProt Q9NPD8) | -0.209 | -0.165
TTF1_Q15361_445_KTQACLASK (UniProt Q15361) | -0.039 | -0.411
UBR7_Q8N806_99+101_CDCGNSK (UniProt Q8N806) | -0.364 | -1.41
USP16_Q9Y5T5_24_TVPIDDSSETLEPVCR (UniProt Q9Y5T5) | -0.224 | -0.204
TXN2_Q99757_90+93_VVNSETPVVVDFHAQWCGPCK (UniProt Q99757) | -1.92 | -2.07
TTC1_Q99614_178_EMAINDCSK (UniProt Q99614) | 0.303 | -0.13
USP34_Q70CQ2_3118_SNIRPPRPELNMCLLPTMVETSK (UniProt Q70CQ2) | 0.146 | -0.174
VAPA_Q9P0L0_179_KLMEECK (UniProt Q9P0L0) | -0.0535 | -0.275
TTLL12_Q14166_126_ESGLQAAHPNSIFLIDHAWTCR (UniProt Q14166) | 0.0995 | 0.0514
USP48_Q86UV5_512+514_WLDESTPTKPIDNHACLCSHDK (UniProt Q86UV5) | -0.0825 | -1.16
UBE2G2_P60604_75_FTCEMFHPNIYPDGR (UniProt P60604) | -0.0589 | -0.214
UBA3_Q8TBC4_28_MAVDGGCGDTGDWEGR (UniProt Q8TBC4) | -0.245 | -0.0349
TRIM5_Q9C035_95_VDHCAR (UniProt Q9C035) | -0.107 | -0.113
USP3_Q9Y6I4_385_SFTDLEELDETELYMCHK (UniProt Q9Y6I4) | -0.114 | -0.984
USP14_P54578_257_CTESEEEEVTK (UniProt P54578) | -0.254 | -0.167
USP13_Q92995_231_ENLWLNLTDGSVLCGK (UniProt Q92995) | 0.0774 | 0.113
TRA2B_P62995_119_ANPDPNCCLGVFGLSLYTTER (UniProt P62995) | 0.163 | 0.111
